Compound activity deposited in PubChem by several laboratories.
GDH-TPI inh: counter-screen for M. tuberculosis FBA inhibitors: GDH-TPI coupled enzymes; GDH-TPI coupled enzyme counterscreen, NADH absorbance; inhibition, % at 4.8 µM; actives 1.2% (n = 360,000); AID 588335; in the data active = inhibition above about 30%
BioA inh: blocks M. tuberculosis BioA enzyme activity; purified M. tuberculosis BioA enzyme, plate reader; inhibition, % at 9.99 µM; actives 0.096% (n = 360,000); AID 602481; in the data active = inhibition above about 40%; inconclusive = no clear call, values can overlap the other calls
Mtb FBA inh: inhibits M. tuberculosis FBA enzyme | purified M. tuberculosis FBA, fluorescence read-out | inhibition, % at 1 µM | actives 2.3% (n = 360,000); in the data active = inhibition above about 27%
Target sequence (P9WQA3 whole entry, looked up): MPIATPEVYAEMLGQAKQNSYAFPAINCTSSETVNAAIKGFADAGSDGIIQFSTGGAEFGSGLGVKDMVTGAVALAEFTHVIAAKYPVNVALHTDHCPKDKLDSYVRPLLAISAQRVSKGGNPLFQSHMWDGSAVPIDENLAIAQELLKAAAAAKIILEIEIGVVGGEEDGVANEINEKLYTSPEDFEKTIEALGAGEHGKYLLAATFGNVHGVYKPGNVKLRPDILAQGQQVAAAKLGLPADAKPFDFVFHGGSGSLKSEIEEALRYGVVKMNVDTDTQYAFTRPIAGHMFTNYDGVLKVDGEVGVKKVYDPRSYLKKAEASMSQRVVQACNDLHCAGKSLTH
FadD28 binding: M. tuberculosis FadD28 bisubstrate binding inhibition; FadD28 bisubstrate probe binding, fluorescence polarization; actives 0.22% (n = 360,000); inhibition, % at 12.5 µM; in the data active = inhibition above about 8.5%, passing the limit was not always enough; inconclusive = no clear call, values can overlap the other calls
3CLpro inhibitor: SARS-CoV 3CLpro protease inhibition; P0C6X7; recombinant SARS-CoV 3CLpro, quenched FRET peptide cleavage; inhibition, % at 6 µM; actives 0.14% (n = 290,000); in the data active = inhibition above about 12%
A number is an active result; 0 = inactive; ? = inconclusive; - = not tested or not shown; + = active, no number. Sampled rows, rich in hits. Any-hit rate of the full collection: about 3.1%.

SMILES	GDH-TPI inh	BioA inh	Mtb FBA inh	FadD28 binding	3CLpro inhibitor
O=C(C1CC1)N1CC[C@@H]2[C@H]1c1cc(C#Cc3ccccc3F)ccc1N[C@@H]2CO	-	0	-	-	-
COCCn1c(=O)[nH]c(=O)c2c(C(F)(F)F)cc(-c3cccs3)nc21	0	-	+	0	0
CS(=O)(=O)Nc1ccc(C2=NN(S(C)(=O)=O)C(c3ccccc3)C2)cc1 (stereo not given)	0	0	132	0	0
O=C(c1coc(=O)c(Br)c1)N1CCC(C(O)(c2ccccc2)c2ccccc2)CC1	32	-	70	0	0
C[C@H](CO)N1C[C@H](C)[C@H](CN(C)C(=O)Nc2ccccc2)Oc2ncc(C#CC3CC3)cc2C1=O	-	0	-	-	-
CN(CCO)S(=O)(=O)c1ccc2c(c1)C(=NNC(N)=O)c1cc(S(=O)(=O)N(C)CCO)ccc1-2	56.2	0	0	0	0
CC(/C=N/n1c(-c2n[nH]c3c2CCC3)n[nH]c1=S)=C\c1ccco1	44.8	0	0	0	0
Cc1cc2[nH]c(=O)c(=O)[nH]c2cc1S(=O)(=O)NC1CCCCC1C (stereo not given)	0	0	32	0	0
CC(=O)Cc1nsc(NC(=O)c2ccc(Br)o2)n1	0	0	0	0	0
CC(=O)Nc1ccc(S(=O)(=O)C(C#N)c2nc3ccccc3nc2NCCCO)cc1 (stereo not given)	0	0	+	0	0
COc1ccc(-c2cc(=O)oc3cc(OCc4nn[nH]n4)ccc23)cc1	36	0	0	0	0
COc1ccccc1S(=O)(=O)N(C)C[C@H]1OCc2ccccc2-c2c(n(C)c3ccccc23)C(=O)N([C@H](C)CO)C[C@@H]1C	-	0	-	-	-
O=C(NNc1cccc([N+](=O)[O-])c1)/C(=C\c1cccnc1)NC(=O)c1ccccc1	44.2	0	0	0	0
Cc1ccc(S(=O)(=O)c2cc3c(=O)n4ccccc4nc3n(CCCN3CCOCC3)c2=N)cc1C	0	0	128.1	0	0
Cc1cccc2c1-c1sc(C(=O)NCCCN3CCCC(C)C3)cc1CO2 (stereo not given)	0	0	+	0	0
COc1ccc(-c2c(C)c3ccc(O)cc3oc2=O)cc1OC	0	0	+	0	0
NC(=O)c1ccc(NC(=O)c2ccc(CN3CCOCC3)cc2)cc1	0	0	0	0	0
C[C@@H]1CN([C@@H](C)CO)C(=O)Cc2cc(NC(=O)NC3CCCCC3)ccc2O[C@H]1CN(C)CC1CC1	-	0	-	-	-
O=C(C[C@@H]1CC[C@H]2[C@@H](COC[C@@H](O)CN2Cc2ccncc2)O1)NCc1ccccc1Cl	-	0	-	-	-
COc1ccccc1-c1coc2c(CN(C)C)c(O)ccc2c1=O	0	0	188	0	0
Cc1ccc(NC(=O)CCSc2nnc(-c3ccco3)o2)cc1	0	0	0	0	0
Cc1noc(C)c1S(=O)(=O)Nc1cccc2c1O[C@H](CN(C)S(=O)(=O)c1ccc(F)cc1)[C@H](C)CN([C@@H](C)CO)C2=O	-	0	-	-	-
Cc1ccc(-c2c(C#N)c(N)n3c(nc4ccccc43)c2C#N)cc1	0	-	118.9	0	0
CC(C)NC(=O)NCC[C@H]1CC[C@H](NS(=O)(=O)c2ccc(-c3ccccc3)cc2)[C@H](CO)O1	-	0	-	-	-
COc1cc(CC(=O)N2CCc3ccccc32)cc(OC)c1OC	0	0	0	0	0
SMILES	GDH-TPI inh	BioA inh	Mtb FBA inh	FadD28 binding	3CLpro inhibitor
COc1cc([N+](=O)[O-])cc(/C=C2/SC(=S)N(Cc3ccccc3)C2=O)c1O	0	0	0	47.3	0
S=c1[nH]nc(C2CCCCC2)n1/N=C/c1ccncc1	0	-	0	0	0
Cc1ccc(S(=O)(=O)N[C@H]2C=C[C@@H](CC(=O)N3CCc4ccccc4C3)O[C@H]2CO)cc1	-	0	-	-	-
O=C(O)c1cc(-c2cccs2)nc2cc3c(cc12)OCCO3	0	0	+	0	0
Cc1ccc(-c2nc3ncccc3o2)cc1NC(=O)c1ccco1	0	0	0	0	0
CN(C)CC(=O)N[C@@H]1CC[C@@H](CCn2cc(C3CC3)nn2)O[C@@H]1CO	-	0	-	-	-
CC1(C)OC(=O)C(=CNc2cccc(O)c2)C(=O)O1	35	0	0	0	0
N#Cc1c(C(F)(F)F)cc(-c2cccc(Cl)c2)[nH]c1=O	0	0	156	0	0
O=C(Nc1c2c(nn1-c1ccc(Cl)cc1)CS(=O)(=O)C2)c1ccc2c(c1)OCO2	0	0	0	0	0
CNC(=O)/C(C#N)=C/c1ccc(OCCOc2ccccc2)cc1	40	0	0	0	0
NC(=O)C1CCN(C(=O)c2cc(-c3ccc(Cl)s3)nc3ccccc23)CC1	34	0	127	0	-
CC(C)c1cn(CC[C@H]2CC[C@@H](NC(=O)Nc3cc(Cl)cc(Cl)c3)[C@@H](CO)O2)nn1	-	0	-	-	-
COc1ccc(/C=N/N=C2/NC(=O)C(CC(=O)O)S2)cc1OCc1ccccc1Cl (stereo not given)	45.8	0	0	0	0
Cc1c(C)c2c(OCC(=O)N[C@@H](Cc3ccccc3)C(=O)O)cc3c(c2oc1=O)CCC(C)(C)O3	38.2	0	+	0	0
COc1ccc(/C=N/N=C2/NC(=O)C(CC(=O)O)S2)cc1OCc1ccc(Cl)cc1Cl (stereo not given)	34.7	0	0	0	0
CC(C)NC(=O)Nc1cccc2c1O[C@H](CN(C)C(=O)Nc1ccc(F)cc1)[C@H](C)CN([C@H](C)CO)C2=O	-	0	-	-	-
C[C@H]1CN([C@@H](C)CO)C(=O)c2cc(-c3ccncc3)cnc2O[C@H]1CN(C)C(=O)c1ccc(F)cc1	-	0	-	-	-
CCCN1CCN(CCCNC(=O)c2cc3c(s2)-c2ccccc2OC3)CC1	0	0	+	0	0
Cc1nc2c(C#N)cnn2c2c1CCN2CC1CCCO1 (stereo not given)	0	0	0	0	0
Cc1ccc(-c2csc(NC(=S)NC(=O)/C=C/c3ccco3)n2)cc1	0	0	0	0	0
COc1ccc(/C=C/C(=O)Nc2cccc(S(=O)(=O)NC3=NCCCCC3)c2)c(OC)c1	36.0	0	0	0	-
Cc1ccc(OCC(=O)NC2CC(C)(C)NC(C)(C)C2)cc1C	0	0	0	0	0
Cc1c(C)c2ccc(OCC(=O)c3ccccc3)cc2oc1=O	0	0	0	0	0
Cc1cccc(/C=N/n2c(C3CCCCC3)n[nH]c2=S)c1	0	0	0	11	0
N=c1c(C(=O)NCc2ccco2)cc2c(=O)n3ccccc3nc2n1Cc1ccccc1	0	0	162.8	?	0
SMILES	GDH-TPI inh	BioA inh	Mtb FBA inh	FadD28 binding	3CLpro inhibitor
C=CCNc1oc(-c2ccc(OC)cc2)nc1C#N	0	0	127	0	0
Cc1cc(Cl)n2c(nc3ccccc32)c1C#N	0	-	+	0	0
Cc1ccc(C=NNC(=O)c2cc(-c3cccnc3)nc3ccccc23)o1	34	0	0	0	-
CCOC(=O)c1cc2c(=O)n3cccc(C)c3nc2n(CCOC)c1=NC(=O)c1ccncc1	-	-	-	-	0
CCN(CC)c1ccc(C2=NNC(=O)CC2C)cc1[N+](=O)[O-] (stereo not given)	31.0	0	0	0	0
CCN1CCN(CCCNC(=O)c2cc3c(s2)-c2ccccc2OC3)CC1	0	0	-	0	0
CC(C)=CCn1c2ccc(NC(=O)NCc3ccc(F)cc3)cc2c(=O)n1C	0	0	138	0	-
COC(=O)c1cc(Cl)ccc1NCC(N)c1ccccc1 (stereo not given)	-	0	115	0	-
C[C@H]1CN([C@@H](C)CO)C(=O)c2cc(-c3cccnc3)cnc2O[C@H]1CN(C)C(=O)C1CCCCC1	-	0	-	-	-
